The values that follow come from PubChem BioAssay AID431 (Sanford-Burnham Center for Chemical Genomics, 2006).

In all, about 63,000 compounds went through this assay and about 1,100 (1.7%) were called active.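 How the source made its calls: active means compounds whose percent cytotoxicity in the single-dose primary screen, scaled between solvent and toxic-drug controls, exceeds 50; inactive means the rest.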 This excerpt belongs to a sample that is enriched for actives. Entries with a potency or affinity are not part of this list.

This test can be described thus: cytotoxicity in KRAS-transformed pancreatic duct cells, primary screen, cell-based, fluorescence, HTS (AID 431).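 Further: 0% = DMSO solvent wells and 100% = doxorubicin-treated wells.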 Particulars: HPDE-C7K KRASV12 cells, Alamar Blue viability, 48 h; at 10 µM; active compounds read high. A general note: Alamar Blue is a resazurin reagent that responds to reducing activity.
With `O=S(=O)(c1ccc2nc(Cc3ccccc3)[nH]c2c1)N1CCOCC1`, the cytotoxicity is 2.7% (inactive).
With `OCCN(CCO)c1ncnc2c1sc1nc(N3CCOCC3)c3c(c12)CCCC3` the figure was 34.4% (inactive); with `c1coc(-c2nc3ccccc3nc2-c2ccco2)c1`, -6.2% (inactive).
Take `CCOC(=O)CSC1=C(C#N)C(=O)NC2(CCCCC2)S1`: the cytotoxicity was 13.8% (inactive).
Turning to `CCOC(=O)c1[nH]c2ccc(F)cc2c1NC(=O)CN1CCN(C/C=C/c2ccccc2)CC1`, the cytotoxicity was 65% (active).
Regarding `CCCn1c(N)c(C(=O)CSc2nnc(-c3ccco3)n2Cc2ccccc2)c(=O)[nH]c1=O`, the cytotoxicity is -9.1% (inactive).
With `Cc1csc(NC(=O)CSc2ncnc3c2cnn3-c2ccccc2Cl)n1` the figure was 31.8% (inactive); with `N#C/C(=C(/O)CN1CCOCC1)c1nc2ccccc2s1`, 3% (inactive).
The value for `COc1ccc(-c2noc(C3CCCN(C(=O)c4cccs4)C3)n2)cc1` (stereo unspecified) was -10.3% (inactive); that for `CC(C)CC(=O)Nc1ccc(-c2cn3ccsc3n2)cc1` was 56.7% (active); that for `COc1ccccc1-c1cc(C(F)(F)F)nc(N2CCCC2)n1` was -16.5% (inactive).
As to `N#Cc1nc(-c2ccco2)oc1NCc1ccc(F)cc1`, the cytotoxicity was 10.2% (inactive).
Turning to `CN(CCc1ccccn1)C(=O)CCNC(=O)Cn1cnc2ccccc2c1=O`, the cytotoxicity was -9.4% (inactive).
Take `O=C(Cc1cccs1)Nc1nc2ccccc2s1`: the cytotoxicity was 2.2% (inactive).
In the case of `COc1ccc(-c2ccc(-c3noc(-c4ccco4)n3)c(OC)n2)cc1`, the cytotoxicity is 9.8% (inactive).
Consider `CSC1=C(C#N)C(c2ccc(Cl)cc2)C2=C(CC(C)(C)CC2=O)N1` (stereo unspecified), for which the cytotoxicity was 2.7% (inactive).
The value for `CCSc1nc2sc3c(c2c2nnc(SCC(=O)NCc4ccco4)n12)CCCC3` was 8.1% (inactive); that for `CCOC(=O)c1ccc(N2C(=O)CC(Sc3nnc(C)s3)C2=O)cc1` (stereo unspecified) was -5.1% (inactive); that for `CCN(CC)CCCOc1nc(C)nc2c1oc1ccccc12` was 9.8% (inactive).
Consider `O=C(CN1CCN(S(=O)(=O)c2ccc(F)cc2)CC1)Nc1ccc2c(c1)OCO2`, for which the cytotoxicity is 0.6% (inactive).
With `Nc1nc(-c2ccccc2Br)cs1` the figure was 15.5% (inactive); with `CCOC(=O)CN(Cc1ccccc1)S(=O)(=O)c1ccc(NC(C)=O)cc1`, 8.6% (inactive).
With `CCN(C(C)=O)c1nnc(CSc2nc3ccccc3s2)s1` the figure was 23.5% (inactive); with `COc1cc2c3c(c1)C1(C(=O)N3C(C)(C)C=C2C)C(C#N)=C(N)Oc2cc(O)ccc21` (stereo unspecified), -21.4% (inactive).
Take `COc1ccc(-c2noc(CCC(N)=O)n2)cc1OC`: the cytotoxicity is 7.2% (inactive).
As to `COc1cc(C)c(C#N)c(OC)n1`, the cytotoxicity was 0% (inactive).
Take `Cc1cc(C)c2c(CC(=O)N(CCC#N)Cc3cccnc3)coc2c1`: the cytotoxicity was -1.9% (inactive).
As to `COc1ccc(-c2nc(CS(=O)CC(=O)NCC3CCCO3)c(C)o2)cc1` (stereo unspecified), the cytotoxicity was -1.7% (inactive).
On to `Oc1c(CN2CCc3ccccc3C2)cc(Cl)c2cccnc12`, for which the cytotoxicity was -1.6% (inactive).
`Cc1ccc(Cl)cc1NC(=O)CC(O)(C(F)(F)F)C(F)(F)F`: the cytotoxicity is 57.3% (active).
For `CCOc1ccc(C(=O)Nc2cccc(-c3nc4cccnc4o3)c2)cc1Cl`, the cytotoxicity was 56% (active).
On to `COc1ccccc1N1CC(O)=C(c2nc3ccccc3c(=O)[nH]2)C1=N`, for which the cytotoxicity is 26.5% (inactive).
With `CC1=Nn2c(nnc2-c2ccco2)SC1`, the cytotoxicity is -17.8% (inactive).
With `c1nc(N2CCN(Cc3ccc4c(c3)OCO4)CC2)c2[nH]cnc2n1` the figure was -0.7% (inactive); with `Cc1ccc(NC(=O)c2oc3ccccc3c2NC(=O)c2ccc3c(c2)OCO3)cc1`, -7.7% (inactive); with `CCOC(=O)c1oc2ccc(Br)cc2c1CSc1nnc(C)s1`, -7.5% (inactive).
Regarding `Cc1nc(Nc2nc(-c3ccccc3)cc(=O)[nH]2)nc2ccccc12`, the cytotoxicity was 68.2% (active).
The value for `CCn1c2ccccc2c2cc(NC(=O)N3CCOCC3)ccc21` was -7.1% (inactive); that for `COc1ccc(C(N)=O)cc1N` was -1% (inactive); that for `Cc1ccc(S(=O)(=O)N(C)Cc2nc(-c3ccc(Br)cc3)no2)cc1` was -5% (inactive).
With `CCOc1ccc(NC(=O)N2CCC(n3c(=O)[nH]c4ccccc43)CC2)cc1`, the cytotoxicity was -0.2% (inactive).
Consider `CC(C)OC(=O)c1cc(=O)[nH]c2ccccc12`, for which the cytotoxicity was 13.4% (inactive).
For `COc1ccc(N2CSC3=C(C#N)C(c4ccc(OC)c(OC)c4)CC(=O)N3C2)c(OC)c1` (stereo unspecified), the cytotoxicity was -12% (inactive).
As for `CCN(CC)c1ccc(NC(=O)c2ccccc2F)cc1`, the cytotoxicity was 50.7% (active).
As to `c1cncc(Nc2nc(-c3cccnc3)cs2)c1`, the cytotoxicity was 15% (inactive).
The value for `OC1(c2cccc(C(F)(F)F)c2)CCN(c2ncnc3c2[nH]c2ccccc23)CC1` was 124% (active); that for `O=C(Nc1sc2c(c1C(=O)O)CCCC2)c1cccs1` was 13.8% (inactive); that for `Cc1nnc(SC(=O)N2c3ccccc3Sc3ccccc32)s1` was -0.5% (inactive).
The value for `COCCNC(=O)c1c(N)n(-c2cccc(C)c2)c2nc3ccccc3nc12` was 26.4% (inactive); that for `COc1ccc(-n2ncc3c(N4CCN(c5cc(C)ccc5C)CC4)ncnc32)cc1` was 15.6% (inactive); that for `CC(C)c1ccc(S(=O)(=O)N2CCN(CC(=O)Nc3ccc4c(c3)OCO4)CC2)cc1` was 2.2% (inactive).
In the case of `O=C(CCN1C(=O)COc2ccccc21)NCCN1CCN(c2ccccc2F)CC1`, the cytotoxicity was 2% (inactive).
For the molecule `Cn1c2c(c(=O)n(C)c1=O)CN(Cc1ccc3c(c1)OCO3)CN2`, the cytotoxicity is 4.8% (inactive).
For the molecule `CCCCOCCCNC(=O)COc1ccccc1`, the cytotoxicity is -4% (inactive).
With `O=C(CN1CCN(C(=O)c2cccs2)CC1)NC1CCCCC1` the figure was -4.4% (inactive).
With `CN=C(Nc1cc(C)nn1CCC#N)c1ccccc1F`, the cytotoxicity was 4.4% (inactive).
For `CC1(C)CC(=O)C(C=NCC2CCCO2)=C(O)C1` (stereo unspecified), the cytotoxicity was -19.7% (inactive).
In the case of `CCOc1ccc(C2C3=C(CCCC3=O)Nc3nc(C(F)(F)F)nn32)cc1OC` (stereo unspecified), the cytotoxicity is 1.4% (inactive).
On to `CCOc1ccc(NS(=O)(=O)c2ccc3[nH]c(=O)oc3c2)cc1`, for which the cytotoxicity is 11.8% (inactive).
The value for `Cc1c(S(=O)(=O)N2CCN(c3cccc(C(F)(F)F)c3)CC2)c(=O)n(C)c(=O)n1C` was 5.8% (inactive); that for `CCNC(=O)CP(=O)(c1ccccc1)c1ccccc1` was 1.9% (inactive).
